Screens deposited in PubChem BioAssay by Broad Institute.
DUX4 txn inh = DUX4-mediated transcription inhibition | activity change, negative = inhibition, % (concentration not given with the values) | 293T-iDUX4 ZSCAN4-Gaussia luciferase reporter, 24 h; hits give low values | 37,000 tested, 0.8% active;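 active means mean inhibition of at least 10% in the main channel, exceeding the control channel by a set limit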;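 further: 0% = median of neutral control wells and -100% = median of positive control wells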
The depositor's hits bear a star; ! = a repeat was not active. Shown is part of a subset that was picked to be rich in hits.

SMILES	DUX4 txn inh
C/C=C/c1ccc2c(c1)[C@@H]1[C@@H](CCN1S(=O)(=O)c1ccccc1OC)[C@H](CO)N2C	19
Cc1ccccc1-c1ccc([C@@H]2[C@@H](CO)N3CCCCN(S(=O)(=O)Cc4ccccc4)C[C@H]23)cc1	-45*
O=C(Nc1cccc(F)c1)N1CCCCN2[C@H](C1)[C@@H](c1ccc(C#Cc3cccnc3)cc1)[C@@H]2CO	0
O=C(c1ccccc1F)N1CC2(C1)[C@H](c1ccccc1)[C@@H](CO)N2CC1CC1	8
CCC(=O)N1CC2(C1)CN(Cc1ccc(OC)cc1)[C@H](CO)c1[nH]c3cc(OC)ccc3c12	2
COc1ccc2c3c([nH]c2c1)[C@@H](CO)N(C(=O)c1cccc(F)c1)CC31CCN(C(C)=O)CC1	10
C/C=C/c1ccc(C2[C@@H]3CN(C(=O)Cc4ccncc4)C[C@H]2N3)cc1 (stereo partly drawn)	7
CN1CCN(C(=O)C[C@H]2C[C@H]3c4cc(NC(=O)Nc5ccc(C(F)(F)F)cc5)ccc4O[C@H]3[C@@H](CO)O2)CC1	-5
COc1cccc(CN2CCCCN3[C@H](C2)[C@@H](c2ccc(C#Cc4cccnc4)cc2)[C@@H]3CO)c1	-17*
CN(C)C(=O)c1ccc(-c2ccc(C3[C@@H]4CN(C(=O)Nc5ccc(Cl)cc5)C[C@H]3N4)cc2)cc1 (stereo partly drawn)	16
O=C(Nc1ccccc1F)N1CCCCN2[C@@H](CO)[C@H](c3ccc(C#Cc4cccnc4)cc3)[C@@H]2C1	5
COc1ccc2c3c(n(C)c2c1)[C@H](CO)NCC31CCN(C(=O)c2ccccc2)CC1	-3
N#C[C@@H]1[C@@H](c2ccc(-c3cccc(F)c3)cc2)[C@@H](CO)N1C(=O)NC1CCCC1	2
COc1cccc(CN2CCCCN3[C@@H](CO)[C@@H](c4ccc(C#Cc5cccnc5)cc4)[C@@H]3C2)c1	-36*
O=S(=O)(c1ccccc1F)N1[C@@H]2CNC[C@H]1C2c1ccc(-c2ccncc2)cc1 (stereo partly drawn)	-2
C(=C\c1ccc(C2[C@@H]3CN(Cc4ccccn4)C[C@H]2N3)cc1)/c1ccccc1 (stereo partly drawn)	-32*
COc1cccc(S(=O)(=O)Nc2ccc3c(c2)C(=O)N(C)C[C@@H](OC)[C@H](C)CN(Cc2ccccc2F)[C@H](C)CO3)c1	-26*
O=C(Nc1ccccc1F)N1CCCCN2[C@H](C1)[C@H](c1ccc(/C=C/c3ccccc3)cc1)[C@@H]2CO	3
CC(C)(O)C#Cc1ccc([C@H]2[C@@H](CO)N3CCCCN(C(=O)c4ccc(F)cc4)C[C@H]23)cc1	-5
CC(=O)N1[C@@H]2c3ccc(/C=C/c4ccccc4)c(=O)n3C[C@@H]2[C@@H](CO)[C@@H]1C(=O)Nc1nccs1	-6
COc1cccc(CN2[C@@H](CO)[C@@H](c3ccccc3)C23CN(Cc2ccccc2OC)C3)c1	-38*
COc1ccc2c3c([nH]c2c1)[C@@H](CO)N(C(=O)CC1CC1)CC31CCN(C(=O)CC2CC2)CC1	13
C[C@H]1CN([C@@H](C)CO)C(=O)c2c(c3ccccc3n2C)-c2ccccc2CO[C@H]1CN(C)Cc1ccc(O)cc1	5
Cc1ccccc1S(=O)(=O)N1C[C@@H]2N[C@H](C1)C2c1ccc(-c2cccc(C#N)c2)cc1 (stereo partly drawn)	-71*!
COC(=O)C[C@H]1C[C@H]2c3cc(NC(=O)Nc4ccccc4)ccc3O[C@H]2[C@H](CO)O1	2
SMILES	DUX4 txn inh
COc1cccc(CN2CCCCN3[C@H](CO)[C@@H](c4ccc(-c5cccnc5)cc4)[C@H]3C2)c1	5
COc1ccc(S(=O)(=O)N2CCCCN3[C@H](CO)[C@@H](c4ccc(C5=CCCC5)cc4)[C@@H]3C2)cc1	1
O=S(=O)(c1ccccc1F)N1[C@@H]2CNC[C@H]1C2c1ccc(-c2cccc(F)c2)cc1 (stereo partly drawn)	3
COc1ccc2c3c(n(C)c2c1)[C@H](CO)NCC31CN(S(=O)(=O)c2cccc(F)c2)C1	5
COc1ccccc1NC(=O)N1CC(=O)N2[C@@H](CO)[C@@H](c3ccc(C#CCC(C)C)cc3)[C@@H]2C1	-10
COCCNC(=O)C[C@@H]1CC[C@H]2[C@@H](COc3ccc(NC(=O)C4CCOCC4)cc3C(=O)N2C)O1	0
COc1ccc2c3c(n(C)c2c1)[C@H](CO)N(C)CC31CN(C(=O)NC(C)C)C1	5
N#Cc1ccc(-c2ccc(C3[C@H]4CNC[C@@H]3N4C(=O)Nc3ccccc3F)cc2)cc1 (stereo partly drawn)	-3
CCS(=O)(=O)N1CCC2(CC1)CN(C(=O)c1ccc(F)cc1)[C@@H](CO)c1[nH]c3cc(OC)ccc3c12	5
C[C@H]1CN([C@@H](C)CO)C(=O)CCCn2nncc2CO[C@@H]1CN(C)Cc1ccc(O)cc1	0
O=C(C[C@@H]1C[C@@H]2c3cc(NC(=O)Cc4ccncc4)ccc3O[C@@H]2[C@@H](CO)O1)NCc1cccc(F)c1	-5
